Common to all, as to test: DAPPL (digital affinity profiling via proximity ligation, sequencing); 10 mM Tris-HCl pH 7.5, 50 mM NaCl, 1 mM DTT, 4% glycerol, room temperature, 30 min; GST-TFs on glutathione beads, 16-mer random dsDNA library, 0.1% formaldehyde crosslink after washing; high values mean tight binding
The target in assay [1] is T1, FLI1 (Homo sapiens, UniProt Q01543 1-452).
T1 sequence: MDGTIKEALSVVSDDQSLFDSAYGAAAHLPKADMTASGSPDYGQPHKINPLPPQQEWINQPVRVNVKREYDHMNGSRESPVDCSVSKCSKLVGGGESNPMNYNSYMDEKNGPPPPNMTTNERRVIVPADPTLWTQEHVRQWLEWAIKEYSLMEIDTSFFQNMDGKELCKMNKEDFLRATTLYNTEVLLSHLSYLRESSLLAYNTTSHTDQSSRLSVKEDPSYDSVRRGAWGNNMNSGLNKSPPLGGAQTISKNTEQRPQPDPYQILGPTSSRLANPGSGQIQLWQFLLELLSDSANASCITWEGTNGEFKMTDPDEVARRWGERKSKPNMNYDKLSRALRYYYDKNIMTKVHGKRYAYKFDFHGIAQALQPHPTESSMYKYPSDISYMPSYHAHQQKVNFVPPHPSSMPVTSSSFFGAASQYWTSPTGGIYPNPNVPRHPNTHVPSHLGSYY
As to conditions: protein: recombinant; tags: N-terminal GST; dsDNA, one strand shown. Put shortly:
(§1)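 Each value of binding signal is a hexamer's read frequency for a factor divided by the same hexamer's frequency in the tag-only sample. Barcoded, bead-captured GST fusions of human transcription factors made in yeast were pooled with that sample and incubated with 200 nmole of a random double-stranded 16-mer DNA library in Tris/NaCl/DTT/glycerol buffer at room temperature for 30 min. Washing, 0.1% formaldehyde crosslinking, proximity ligation, PCR and Illumina NextSeq500 sequencing followed.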

Assay [2] has as its target HSF1 (Homo sapiens, UniProt Q00613 1-529). As to conditions: protein: recombinant; tags: N-terminal GST; chain copies: 3; dsDNA, one strand shown. Put shortly: as §1
Assay [3] addresses CRX (Homo sapiens, UniProt O43186 1-299). As to conditions: protein: recombinant; tags: N-terminal GST; dsDNA, one strand shown. A digest of the protocol:
as §1

In assay [4] the target is T2, SPDEF (Homo sapiens, UniProt O95238 1-335).
T2 sequence: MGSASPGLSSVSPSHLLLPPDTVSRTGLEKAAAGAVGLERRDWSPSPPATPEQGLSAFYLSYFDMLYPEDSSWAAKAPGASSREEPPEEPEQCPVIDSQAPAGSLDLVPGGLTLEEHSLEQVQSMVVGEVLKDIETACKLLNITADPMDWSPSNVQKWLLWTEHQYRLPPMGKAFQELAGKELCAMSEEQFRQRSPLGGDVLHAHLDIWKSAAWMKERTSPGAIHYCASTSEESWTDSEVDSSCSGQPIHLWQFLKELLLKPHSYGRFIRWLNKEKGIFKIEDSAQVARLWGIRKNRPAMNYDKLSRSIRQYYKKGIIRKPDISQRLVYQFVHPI
Conditions: protein: recombinant; tags: N-terminal GST; dsDNA, one strand shown. A digest of the protocol: as §1

Chain of CRX (O43186 whole entry): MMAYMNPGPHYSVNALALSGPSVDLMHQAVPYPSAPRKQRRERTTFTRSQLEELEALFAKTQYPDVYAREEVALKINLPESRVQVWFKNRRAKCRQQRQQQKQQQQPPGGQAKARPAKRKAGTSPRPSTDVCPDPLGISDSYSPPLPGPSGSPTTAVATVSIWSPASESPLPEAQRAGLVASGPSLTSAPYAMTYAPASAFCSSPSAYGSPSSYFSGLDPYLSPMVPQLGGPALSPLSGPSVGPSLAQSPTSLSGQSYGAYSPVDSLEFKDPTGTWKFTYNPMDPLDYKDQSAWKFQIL
Chain of HSF1 (Q00613 whole entry): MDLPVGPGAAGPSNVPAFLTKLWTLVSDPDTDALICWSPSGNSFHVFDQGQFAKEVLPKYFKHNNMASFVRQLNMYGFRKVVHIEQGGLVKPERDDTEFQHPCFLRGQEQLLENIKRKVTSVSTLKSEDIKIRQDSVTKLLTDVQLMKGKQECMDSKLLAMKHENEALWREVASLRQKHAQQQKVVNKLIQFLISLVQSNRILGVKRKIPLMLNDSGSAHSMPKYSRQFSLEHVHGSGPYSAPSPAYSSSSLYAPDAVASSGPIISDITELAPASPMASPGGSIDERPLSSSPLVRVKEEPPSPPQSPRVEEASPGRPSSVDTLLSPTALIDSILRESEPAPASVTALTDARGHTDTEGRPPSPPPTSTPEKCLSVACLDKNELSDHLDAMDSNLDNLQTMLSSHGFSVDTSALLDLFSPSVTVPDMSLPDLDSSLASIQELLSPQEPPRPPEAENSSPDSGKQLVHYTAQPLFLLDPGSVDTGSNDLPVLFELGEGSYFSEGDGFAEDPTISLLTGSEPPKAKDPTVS

In the case of TAAGTC, the binding signal is 1 fold enrichment (6-mer frequency, TF over GST control) in assay [1]; 1.21 fold enrichment (6-mer frequency, TF over GST control) in assay [2]; 1.79 fold enrichment (6-mer frequency, TF over GST control) in assay [3]; 1.01 fold enrichment (6-mer frequency, TF over GST control) in assay [4].

Values taken from PMC7862700, “An all-to-all approach to the identification of sequence-specific readers for epigenetic DNA modifications on cytosine”.
